This is part of a sample that, as a whole, favours compounds with a hit. Of some 83,000 tested, about 20% had one in any assay.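 Note: values are percent growth. 100 is the growth of untreated cells, values between 100 and 0 indicate rising inhibition; between -100 and 0 indicates cell death.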 Values without a mark were called inactive. The source made the active and inactive calls. The calls were made as follows: active = growth percent below 10; inactive = the rest.

Test systems include T-47D breast; BT-549 breast; MDA-MB-435 melanoma; SW-620 colon; MCF7 breast; HCT-116 colon; HCC-2998 colon; KM12 colon.
Assay in all cases: NCI-60 one-dose screen, 48 h (100 = growth as untreated, 0 = no growth, -100 = all killed)
Common to all, as to settings: 10 µM unless noted

On to `C=C[C@H]1CCC/C=C/[C@@H]2C[C@H](O)C[C@H]2[C@H](O)/C=C/C(=O)O1`, for which the growth was -14% (active) in the test with T-47D breast; 0.705% (active) with BT-549 breast; 15% in the test on MDA-MB-435 melanoma; -63.8% (active) with SW-620 colon; -50.1% (active) in the test on MCF7 breast; -76.9% (active) in the test with HCT-116 colon. In addition, the growth is -62.4% (active) in the test with HCC-2998 colon and -59.2% (active) in the test with KM12 colon.
For `C=CCN(CC#N)CC=C`, the growth is 101% with T-47D breast; 116% with BT-549 breast; 101% with MDA-MB-435 melanoma; 107% in the test on SW-620 colon; 95% in the test with MCF7 breast; 98.1% in the test on HCT-116 colon. For the same compound, the growth in the test with HCC-2998 colon is 118%; in the test with KM12 colon, 108%.
As for `O=C(Cc1ccc([N+](=O)[O-])cc1)Oc1ccccc1`, the growth in the test with T-47D breast is 109%; in the test with BT-549 breast it was 106%; in the test on MDA-MB-435 melanoma it was 122%; in the test with SW-620 colon, 114%; in the test on MCF7 breast, 107%; in the test on HCT-116 colon it was 114%. In addition, the growth in the test on HCC-2998 colon is 106%; with KM12 colon, 118%.
For `c1ccc2oc(-c3cnc4nonc4n3)cc2c1`, the growth in the test on T-47D breast was 79.7%; in the test with BT-549 breast, 95.8%; in the test with MDA-MB-435 melanoma, 109%; in the test with SW-620 colon it was 94%; in the test on MCF7 breast, 88.5%; in the test with HCT-116 colon, 90.1%. Moreover, the growth was 120% with HCC-2998 colon and 112% with KM12 colon.
Turning to `O=C(Nc1cccc(-n2ccc3c(NC(=O)c4ccccc4)nccc32)c1)c1ccc(N2CCOCC2)c(C(F)(F)F)c1`, the growth in the test with T-47D breast is 7.57% (active); in the test on BT-549 breast it was 25.2%; with MDA-MB-435 melanoma, 5.17% (active); in the test with SW-620 colon, 26.9%; in the test with MCF7 breast, 14%; with HCT-116 colon it was 12.5%. In addition, the growth in the test with HCC-2998 colon was 8.77% (active); in the test on KM12 colon, 7.93% (active).
On to `CC(=O)c1ccc(Br)c([N+](=O)[O-])c1`, for which the growth is 104% with T-47D breast; 99.7% in the test on BT-549 breast; 101% in the test on MDA-MB-435 melanoma; 120% with SW-620 colon; 94.1% in the test with MCF7 breast; 96.9% with HCT-116 colon. For the same compound, the figures for the growth with HCC-2998 colon and with KM12 colon were 109% and 107%, respectively.
Turning to `COc1cc(C2CC(c3ccc(Cl)cc3)=NN2C(C)=O)ccc1Oc1ccnc2cc(Cl)ccc12` (configuration not stated), the growth in the test with T-47D breast was 53.9%; in the test on BT-549 breast it was 92%; in the test on MDA-MB-435 melanoma it was 62%; in the test with SW-620 colon it was 66.3%; in the test with MCF7 breast, 42.5%; in the test on HCT-116 colon it was 24.5%. In addition, the growth with HCC-2998 colon is 59.4%; in the test with KM12 colon, 73.5%.
On to `CCCCCCCCCCCCC1CCC(=O)O1` (configuration not stated), for which the growth with T-47D breast was 74.1%; with BT-549 breast, 96.5%; in the test with MDA-MB-435 melanoma, 98.8%; in the test with SW-620 colon, 90.3%; in the test with MCF7 breast it was 93.4%; with HCT-116 colon, 95.2%. The growth in the test on HCC-2998 colon is 104%; in the test with KM12 colon, 100%.
Turning to `Cc1ccc(OC2=C(C#N)C(=N)N3C(=NN2)Sc2c(C)ccc(C)c23)cc1`, the growth in the test with T-47D breast was 84.8%; with BT-549 breast, 105%; with MDA-MB-435 melanoma it was 106%; in the test on SW-620 colon it was 102%; in the test on MCF7 breast it was 91%; in the test with HCT-116 colon, 106%. Also, the growth in the test with HCC-2998 colon and in the test with KM12 colon was 106% in each case.
Regarding `Nc1cc(C(=O)O)cc(C(=O)O)c1`, the growth is 97.1% with T-47D breast; 107% in the test on BT-549 breast; 108% in the test on MDA-MB-435 melanoma; 110% in the test on SW-620 colon; 99.8% with MCF7 breast; 101% with HCT-116 colon. In addition, the results for the growth with HCC-2998 colon and with KM12 colon were 121% and 111%, respectively.
Consider `CC(C)(C)[Si](C)(C)OC1[C@@H](O[Si](C)(C)C(C)(C)C)[C@@H](CNC(=O)NC(=O)NC(=O)CI)O[C@H]1n1cnc2c(NC(=O)Nc3ccccc3)ncnc21` (some centres not stated), for which the growth in the test with T-47D breast was 87.5%; with BT-549 breast, 97.3%; in the test with MDA-MB-435 melanoma it was 93.2%; in the test on SW-620 colon it was 76.1%; in the test with MCF7 breast, 70.8%; in the test with HCT-116 colon it was 38.5%. For the same compound, the growth is 99.4% in the test with HCC-2998 colon and 32.9% with KM12 colon.
With `CC(C)c1ccc2c(c1)CCC1C2CCCC1(C)NCc1ccccc1` (configuration not stated), the growth with T-47D breast was 12.8%; in the test on BT-549 breast it was 106%; in the test on MDA-MB-435 melanoma, 18.2%; in the test with SW-620 colon it was 3.49% (active); in the test on MCF7 breast it was 75.5%; with HCT-116 colon, 60.3%. Further, the growth in the test on HCC-2998 colon was -91.3% (active); in the test with KM12 colon it was 23.1%.
Consider `COc1cc(C2CC(c3ccc(Cl)cc3)=NN2C=O)ccc1Oc1ccnc2cc(Cl)ccc12` (configuration not stated), for which the growth with T-47D breast was 56.4%; with BT-549 breast it was 94.7%; in the test on MDA-MB-435 melanoma it was 73.3%; with SW-620 colon it was 84.5%; with MCF7 breast, 53.4%; in the test with HCT-116 colon, 49.2%. Also, the growth in the test on HCC-2998 colon was 72.8%; in the test with KM12 colon, 76.2%.
On to `Cc1ccccc1Nc1n[nH]c(Cc2ccccc2)n1`, for which the growth in the test with T-47D breast is 101%; in the test on BT-549 breast, 105%; in the test on MDA-MB-435 melanoma, 107%; with SW-620 colon, 102%; in the test on MCF7 breast, 99.1%; in the test on HCT-116 colon, 99.9%. The growth is 100% with HCC-2998 colon and 101% in the test on KM12 colon.

Values taken from PubChem BioAssay (NCI).
